According to PubChem BioAssay (EPA / NIEHS):
Where “and” joins values, the source holds several entries; their conditions need not be identical. Identical values can stand only once. Some structures have more than one record in an assay (separate samples or runs), and their calls can disagree. Calls of active or inactive are those of the source. The calls were made as follows: active = hit-call score of the fitted dose curve at least 0.9, where 1 is the maximum; inactive = score below 0.9.

Columns and labels:
[1] = read-out: Urokinase-type plasminogen activator receptor (uPAR), PLAUR (gene 5329); test: BSK_4H_uPAR: BioMAP Diversity Plus: 4H Assay for Urokinase-type plasminogen activator receptor (uPAR) Biomarker Activity (AID 2283030); settings: primary human endothelial cells (HUVEC); actives raise or lower the signal
In short: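 uPAR level read by ELISA on HUVEC cultures (BioMAP 4H) 24 h post-dosing, analyzed for gain or loss relative to DMSO. Parallel SRB staining assessed overt cytotoxicity.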

[2] = read-out: Vascular endothelial growth factor receptor 2 (Homo sapiens) (UniProt P35968); test: BSK_4H_VEGFRII: BioMAP Diversity Plus: 4H Assay for Vascular endothelial growth factor receptor 2 (VEGFR2) Biomarker Activity (AID 2283031); settings: primary human endothelial cells (HUVEC); actives raise or lower the signal;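 as to AC50: cell-surface VEGFR2 protein level quantified by ELISA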
In short: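 Measured by ELISA after 24 h of compound treatment: VEGFR2 on primary human umbilical vein endothelial cells, fitted in both directions relative to DMSO. Parallel cultures received SRB staining (560 nm) for overt cytotoxicity.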

[3] = read-out: Human Leukocyte Antigen - DR isotype (HLADR), HLA-DRA (gene 3122); test: BSK_BE3C_HLADR: BioMAP Diversity Plus: BE3C Assay for Human Leukocyte Antigen - DR isotype (HLADR) Biomarker Activity (AID 2283032); settings: primary human bronchial epithelial cells; actives raise or lower the signal
In short: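 Cell-surface HLA-DR ELISA readout at 24 h after dosing in the BE3C primary human lung bronchial epithelial system; gain or loss of signal against DMSO, with parallel sulforhodamine B staining of total protein for overt cytotoxicity.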

[4] = read-out: Vascular cell adhesion molecule 1 (VCAM1), VCAM1 (gene 7412); test: BSK_4H_VCAM1: BioMAP Diversity Plus: 4H Assay for Vascular cell adhesion molecule 1 (VCAM1) Biomarker Activity (AID 2283033); settings: primary human endothelial cells (HUVEC); actives raise or lower the signal;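 as to outcome: cell-surface VCAM-1 protein measured by ELISA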
In short: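 VCAM-1 ELISA read 24 h after chemical dosing of HUVEC in the BioMAP 4H system, with gain or loss of signal fitted relative to DMSO. Parallel SRB staining (560 nm) checked overt cytotoxicity.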

[5] = read-out: Interferon-gamma inducible Protein 10 (IP10), CXCL10 (gene 3627); test: BSK_BE3C_IP10: BioMAP Diversity Plus: BE3C Assay for Interferon-gamma inducible Protein 10 (IP10) Biomarker Activity (AID 2283034); settings: primary human bronchial epithelial cells; actives raise or lower the signal
In short: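 IP-10 quantified by ELISA in human primary bronchial epithelial cell cultures at 24 hours post-dosing. Gain or loss of signal fitted relative to DMSO; parallel SRB staining assessed overt cytotoxicity.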

[6] = read-out: Monokine induced gamma interferon (MIG), CXCL9 (gene 4283); test: BSK_BE3C_MIG: BioMAP Diversity Plus: BE3C Assay for Monokine induced gamma interferon (MIG) Biomarker Activity (AID 2283035); settings: primary human bronchial epithelial cells; actives raise or lower the signal
In short: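 Dose cells (human primary bronchial epithelial), incubate 24 h, quantify MIG by ELISA, then fit concentration–response in both directions relative to DMSO control.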

[7] = read-out: Plasminogen activator inhibitor-1 (PAI1), SERPINE1 (gene 5054); test: BSK_BE3C_PAI1: BioMAP Diversity Plus: BE3C Assay for Plasminogen activator inhibitor-1 (PAI1) Biomarker Activity (AID 2283037); settings: primary human bronchial epithelial cells; actives raise or lower the signal
In short: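 PAI-1 was measured by ELISA in human primary bronchial epithelial cultures 24 h after chemical dosing, with cytotoxicity checked by SRB total-protein staining in parallel cultures. Activity was fitted in both directions relative to DMSO.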

[8] = read-out: urokinase plasminogen activator (uPA), PLAU (gene 5328); test: BSK_BE3C_uPA: BioMAP Diversity Plus: BE3C Assay for urokinase plasminogen activator (uPA) Biomarker Activity (AID 2283038); settings: primary human bronchial epithelial cells; actives raise or lower the signal;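 as to outcome: uPA protein level quantified by ELISA in cell cultures; uPA read one day after compound addition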
In short: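 ELISA for uPA on human primary bronchial epithelial cultures 24 h post-treatment, gain or loss against DMSO. Parallel SRB staining (0.1% after 10% TCA fixation, 560 nm) assessed overt cytotoxicity.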

[9] = read-out: Urokinase-type plasminogen activator receptor (uPAR), PLAUR (gene 5329); test: BSK_BE3C_uPAR: BioMAP Diversity Plus: BE3C Assay for Urokinase-type plasminogen activator receptor (uPAR) Biomarker Activity (AID 2283039); settings: primary human bronchial epithelial cells; actives raise or lower the signal;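 as to outcome: cells exposed to compound for one day before measurement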
In short: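 uPAR levels were measured by ELISA after 24 h compound treatment of primary human bronchial epithelial cells, fitted in both directions relative to DMSO. Parallel SRB staining served as the cytotoxicity read-out.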

[10] = read-out: Interleukin-6 (IL6), IL6 (gene 3569); test: BSK_CASM3C_IL6: BioMAP Diversity Plus: CASM3C Assay for Interleukin-6 (IL6) Biomarker Activity for (AID 2283040); settings: primary human coronary artery smooth muscle cells; actives raise or lower the signal
[11] = read-out: Tissue plasminogen activator (tPA), PLAT (gene 5327); test: BSK_BE3C_tPA: BioMAP Diversity Plus: BE3C Assay for Tissue plasminogen activator (tPA) Biomarker Activity (AID 2283041); settings: primary human bronchial epithelial cells; actives raise or lower the signal;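 as to outcome: tPA level quantified by ELISA one day after compound addition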
In short: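 tPA measured by ELISA 24 h after dosing human primary bronchial epithelial cells (BE3C system). Changes in either direction were fitted against DMSO. Parallel cultures were stained with SRB to flag overt cytotoxicity.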

[12] = read-out: Interleukin-8 (IL8), CXCL8 (gene 3576); test: BSK_CASM3C_IL8: BioMAP Diversity Plus: CASM3C Assay for Interleukin-8 (IL8) Biomarker Activity (AID 2283042); settings: primary human coronary artery smooth muscle cells; actives raise or lower the signal;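 also: IL-8 protein level quantified by ELISA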
[13] = read-out: Human Leukocyte Antigen - DR isotype (HLADR), HLA-DRA (gene 3122); test: BSK_CASM3C_HLADR: BioMAP Diversity Plus: CASM3C Assay for Human Leukocyte Antigen - DR isotype (HLADR) Biomarker Activity (AID 2283043); settings: primary human coronary artery smooth muscle cells; actives raise or lower the signal;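 also: cell-surface HLA-DR protein level quantified by ELISA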
[14] = read-out: Macrophage colony-stimulating factor (MCSF), CSF1 (gene 1435); test: BSK_CASM3C_MCSF: BioMAP Diversity Plus: CASM3C Assay for Macrophage colony-stimulating factor (MCSF) Biomarker Activity (AID 2283044); settings: primary human coronary artery smooth muscle cells; actives raise or lower the signal;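 also: M-CSF protein amount quantified by ELISA after 24 h exposure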
[15] = read-out: Low-density lipoprotein receptor (LDLR), LDLR (gene 3949); test: BSK_CASM3C_LDLR: BioMAP Diversity Plus: CASM3C Assay for Low-density lipoprotein receptor (LDLR) Biomarker Activity (AID 2283045); settings: primary human coronary artery smooth muscle cells; actives raise or lower the signal;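 also: LDLR protein level on the cell surface quantified by ELISA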
[16] = read-out: Monocyte Chemoattractant Protein-1 (MCP1), CCL2 (gene 6347); test: BSK_CASM3C_MCP1: BioMAP Diversity Plus: CASM3C Assay for Monocyte Chemoattractant Protein-1 (MCP1) Biomarker Activity (AID 2283046); settings: primary human coronary artery smooth muscle cells; actives raise or lower the signal;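 also: MCP-1 level quantified by ELISA 24 h after dosing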
[17] = BSK_CASM3C_Proliferation: Cell Proliferation Assessment in the BioMAP Diversity Plus: CASM3C Assay (AID 2283047); settings: primary human coronary artery smooth muscle cells;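 also: sulforhodamine B total protein stain as relative cell number at 560 nm; sub-confluent cells exposed 48 h before staining; fitted both ways against DMSO so gain or loss of cell number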
[18] = read-out: Monokine induced gamma interferon (MIG), CXCL9 (gene 4283); test: BSK_CASM3C_MIG: BioMAP Diversity Plus: CASM3C Assay for Monokine induced gamma interferon (MIG) Biomarker Activity (AID 2283048); settings: primary human coronary artery smooth muscle cells; actives raise or lower the signal;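 also: MIG protein level measured by ELISA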
[19] = read-out: serum amyloid A (SAA), SAA1 (gene 6288); test: BSK_CASM3C_SAA: BioMAP Diversity Plus: CASM3C Assay for serum amyloid A (SAA) Biomarker Activity (AID 2283049); settings: primary human coronary artery smooth muscle cells; actives raise or lower the signal;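 also: SAA protein level quantified by ELISA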
[20] = read-out: Transforming growth factor beta 1 (TGFb1), TGFB1 (gene 7040); test: BSK_BE3C_TGFb1: BioMAP Diversity Plus: BE3C Assay for Transforming growth factor beta 1 (TGFb1) Biomarker Activity (AID 2283036;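 also: TGF-b1 protein level measured by ELISA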); settings: primary human bronchial epithelial cells; actives raise or lower the signal
In short: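 ELISA readout of TGF-b1 from human lung bronchial epithelial primary cells, taken 24 h post-treatment. Gain or loss of signal fitted relative to DMSO baseline, with parallel SRB staining for overt cytotoxicity.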

With `CCCCCCOC(=O)c1ccccc1C(=O)OCCCCCC` the outcome [1] was “inactive”, the outcome [2] was “inactive” and the outcome [3] was “inactive”. For the same compound, the outcome [4] was “inactive”, the outcome [5] was “inactive” and the outcome [6] was “inactive”. The outcome [7] was “inactive”, the outcome [8] was “inactive” and the outcome [9] was “inactive”. For the same compound, the outcome [10] was “inactive”, the outcome [11] was “inactive” and the outcome [12] was “inactive”. For the same compound, the outcome [13] was “inactive”, the outcome [14] was “inactive” and the outcome [15] was “inactive”. For the same compound, the outcome [16] was “inactive”, the outcome [17] was “inactive” and the outcome [18] was “inactive”. The outcome [19] was “inactive”.
With `CN(C)CCO` the outcome [1] was “inactive”, the outcome [2] was “inactive” and the outcome [3] was “inactive”. For the same compound, the outcome [4] was “inactive”, the outcome [5] was “inactive” and the outcome [6] was “inactive”. For the same compound, the outcome [7] was “inactive”, the outcome [8] was “inactive” and the outcome [9] was “inactive”. For the same compound, the outcome [10] was “inactive”, the outcome [11] was “inactive” and the outcome [12] was “inactive”. The outcome [13] was “inactive”, the outcome [14] was “inactive” and the outcome [15] was “inactive”. For the same compound, the outcome [16] was “inactive”, the outcome [17] was “inactive” and the outcome [18] was “inactive”. The outcome [19] was “inactive”.
For `Oc1c(Cl)c(Cl)c(Cl)c(Cl)c1Cl`, the AC50 [1] was 5.58 µM (active) and 9.79 µM (active), the AC50 [2] was 11.6 µM (active) and the outcome [2] was “inactive”. The AC50 [4] was 10.2 µM (active) and 21.5 µM (active), the AC50 [5] was 5.02 µM (active) and 5.67 µM (active) and the AC50 [6] was 11.8 µM (active) and 30.3 µM (active). The AC50 [7] was 1.18 µM (active) and 10.5 µM (active), the AC50 [8] was 4.12 µM (active) and 14.7 µM (active) and the AC50 [9] was 7.14 µM (active) and 24.6 µM (active). The outcome [10] was “inactive”, the AC50 [11] was 2.56 µM (active) and 7.59 µM (active) and the AC50 [12] was 2.09 µM (active). For the same compound, the outcome [12] was “inactive”, the AC50 [13] was 20 µM (active) and the outcome [13] was “inactive”. For the same compound, the outcome [14] was “inactive”, the outcome [15] was “inactive” and the outcome [16] was “inactive”. For the same compound, the AC50 [17] was 26.7 µM (active), the outcome [17] was “inactive” and the outcome [18] was “inactive”. For the same compound, the outcome [19] was “inactive”.
In the case of `O=C(O)C(F)(F)C(F)(F)C(F)(F)C(F)(F)C(F)(F)C(F)(F)C(F)(F)C(F)(F)F`, the outcome [1] is reported as “inactive”, the outcome [2] is reported as “inactive” and the AC50 [4] is reported as 41.7 µM (active). The outcome [4] was “inactive”, the AC50 [5] was 27.7 µM (active) and 45.9 µM (active) and 43.7 µM (active) and the AC50 [6] was 32.7 µM (active) and 50.1 µM (active) and 52.7 µM (active). The AC50 [7] was 32.3 µM (active) and 23.3 µM (active) and 40.2 µM (active), the AC50 [8] was 37.2 µM (active) and 49.1 µM (active) and 30 µM (active) and the AC50 [9] was 35.1 µM (active) and 47.8 µM (active) and 48.6 µM (active). For the same compound, the outcome [10] was “inactive”, the AC50 [11] was 20 µM (active) and 23.6 µM (active) and 21.6 µM (active) and the outcome [12] was “inactive”. For the same compound, the outcome [13] was “inactive”, the outcome [14] was “inactive” and the outcome [15] was “inactive”. The outcome [16] was “inactive”, the outcome [17] was “inactive” and the outcome [18] was “inactive”. The outcome [19] was “inactive”.
In the case of `CO/C=C(/C(=O)OC)c1ccccc1COc1cccc(C(F)(F)F)n1`, the outcome [1] is reported as “inactive”, the outcome [2] is reported as “inactive” and the outcome [3] is reported as “inactive”. The AC50 [4] was 4.02 µM (active), the AC50 [5] was 3.97 µM (active) and the outcome [6] was “inactive”. The outcome [7] was “inactive”, the outcome [8] was “inactive” and the outcome [9] was “inactive”. The AC50 [10] was 5.93 µM (active), the outcome [11] was “inactive” and the AC50 [12] was 3.94 µM (active). The outcome [13] was “inactive”, the outcome [14] was “inactive” and the outcome [15] was “inactive”. The outcome [16] was “inactive”, the AC50 [17] was 5.66 µM (active) and the outcome [18] was “inactive”. For the same compound, the outcome [19] was “inactive”.
In the case of `O=C(NC(=O)c1cc(F)c(F)cc1Cl)Nc1cc(F)ccc1N1CCC(C(=O)O)CC1`, the outcome [1] is reported as “inactive”, the outcome [2] is reported as “inactive” and the outcome [4] is reported as “inactive”. The outcome [5] was “inactive”, the outcome [6] was “inactive” and the outcome [20] was “inactive”. For the same compound, the outcome [7] was “inactive”, the outcome [8] was “inactive” and the outcome [9] was “inactive”. For the same compound, the outcome [10] was “inactive”, the outcome [11] was “inactive” and the outcome [12] was “inactive”. The outcome [13] was “inactive”, the outcome [14] was “inactive” and the outcome [15] was “inactive”. For the same compound, the outcome [16] was “inactive”, the outcome [17] was “inactive” and the outcome [18] was “inactive”. The outcome [19] was “inactive”.
